From PubChem BioAssay
“And” between values parts separate entries of the source, which are not always exact repeats. Equal entries are not always repeated. The source made the active and inactive calls.

Assays:
[1] = optical density shifts of acrAB sulA E. coli – strain DRC41, OD650, 48 h, E. coli filamentation inducer project, primary screen (AID 1152); details: higher = more signal, called active from +8 up or from −8 down;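 note: E. coli MC1000 strain DRC41 lacking acrAB efflux pump and sulA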
[2] = probe aLefty1 binding on compound microarray – biochemical, small-molecule microarray, 635/667 nm fluorescence, primary screen (AID 1153); details: higher = more signal;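 note: score merges spot fluorescence with signal-to-noise ratio from the scanned slide images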
[3] = plasmodial surface anion channel blockers, osmotic lysis – cell-based, P. falciparum Indochina, OD700, 1 h, primary screen (AID 1154); details: P. falciparum Indochina infected RBC osmotic lysis, higher = more signal, called active from +8 up or from −8 down
[4] = plasmodial surface anion channel blockers, osmotic lysis – cell-based, P. falciparum Indochina, OD700, 2 h, primary screen (AID 1155);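 note: lysis reports solute entry through the parasite surface anion channel PSAC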; details: P. falciparum Indochina infected erythrocytes, higher = more signal, called active from +8 up or from −8 down
[5] = changes in parasitized red cell lysis, either direction – P. falciparum Indochina, OD700, 3 h, PSAC antagonist project, primary screen (AID 1156); details: P. falciparum-infected erythrocytes, osmotic lysis, higher = more signal, called active from +8 up or from −8 down
[6] = plasmodial surface anion channel blockers, osmotic lysis – cell-based, P. falciparum Indochina, OD700, 18 h, primary screen (AID 1157); details: P. falciparum Indochina infected erythrocytes, osmotic lysis OD700, 18 h; higher = more signal, called active from +8 up or from −8 down
[7] = S6 kinase pathway phospho-S6 level changes – cell-based, A549, cytoblot, luminescence, serum-stimulated, primary screen (AID 1158); details: 5 h, higher = more signal;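 note: serum-stimulated A549 lung adenocarcinoma cells; signal is phosphorylated S6 detected by cytoblot immunostaining with HRP secondary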
[8] = molecular target: NADPH oxidase 2 (Homo sapiens) (UniProt P04839); assay: compounds shifting NOX2 Amplex Red fluorescence – cell-based, HEK293-NOX2, PMA-stimulated, NOX inhibitor project, primary screen (AID 1159); details: 45 min, higher = more signal, called active from +8 up or from −8 down; note: test concentration not given here
[9] = molecular target: NADPH oxidase 4 (Homo sapiens) (UniProt Q9NPH5); assay: compounds shifting NOX4 Amplex Red fluorescence – cell-based, HEK293-NOX4, tetracycline-induced, NOX inhibitor project, primary screen (AID 1160); details: HEK293-NOX4, Amplex Red H2O2 fluorescence, 45 min; higher = more signal, called active from +8 up or from −8 down
[10] = molecular target: NADPH oxidase 5 (Homo sapiens) (UniProt Q96PH1); assay: compounds shifting NOX5 Amplex Red fluorescence – cell-based, HEK293-NOX5, NOX inhibitor project, primary screen (AID 1161); details: HEK293-NOX5, ionomycin, 45 min, higher = more signal
[11] = compound effects on lung adenocarcinoma cell viability – A549, calcein-AM fluorescence, 48 h, basal, profiling panel (AID 1162); details: higher = more signal; note: test concentration not given here
[12] = compound effects on differentiated 3T3-L1 adipocyte viability – cell-based, 3T3-L1 adipocytes, calcein-AM fluorescence, 48 h, basal, profiling panel (AID 1163); details: 3T3-L1 adipocytes viability, higher = more signal; note: test concentration not given here
[13] = compound effects on hepatocellular carcinoma cell viability – HepG2, calcein-AM fluorescence, 48 h, basal, profiling panel (AID 1164); details: higher = more signal; note: test concentration not given here
[14] = compound effects on multiple myeloma cell viability – MM1S, calcein-AM fluorescence, 48 h, basal, profiling panel (AID 1165); details: higher = more signal;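 note: viability of MM1S multiple myeloma cells under basal unstimulated conditions; test concentration not given here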
[15] = calcein-AM signal in unstimulated myeloma cells – cell-based, calcein-AM fluorescence, 48 h, PK04 Diversity Set, profiling panel (AID 1166); details: RPMI8226 myeloma viability, higher = more signal;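 note: cells grown under basal conditions without added stimulus; test concentration not given here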
[16] = JC-1 mitochondrial signal, unstimulated HepG2 cells – cell-based, JC-1 fluorescence, 24 h, 100 nL compound, profiling panel (AID 1167); details: HepG2 mitochondrial potential, higher = more signal; note: test concentration not given here
[17] = JC-1 mitochondrial signal, unstimulated adipocytes – cell-based, JC-1 fluorescence, 3T3-L1 adipocytes, 24 h, 100 nL compound, profiling panel (AID 1168); details: JC-1 mitochondrial fluorescence, higher = more signal, called active from +8 up or from −8 down; note: test concentration not given here
[18] = JC-1 mitochondrial signal, unstimulated myeloma cells – cell-based, JC-1 fluorescence, RPMI8226, 24 h, 100 nL compound, profiling panel (AID 1169); details: JC-1 mitochondrial potential fluorescence, higher = more signal; note: test concentration not given here
[19] = JC-1 mitochondrial signal, unstimulated MM1S myeloma – cell-based, JC-1 fluorescence, 24 h, 100 nL compound, profiling panel (AID 1170); details: MM1S mitochondrial potential, higher = more signal; note: test concentration not given here
[20] = resazurin metabolic signal in A549 cells – cell-based, resazurin fluorescence, 24 h, PK04 Diversity Set, profiling panel (AID 1171); details: A549 viability, higher = more signal, called active from +8 up or from −8 down; note: test concentration not given here

Sequence of NADPH oxidase 2 (Homo sapiens) (P04839 whole entry, looked up): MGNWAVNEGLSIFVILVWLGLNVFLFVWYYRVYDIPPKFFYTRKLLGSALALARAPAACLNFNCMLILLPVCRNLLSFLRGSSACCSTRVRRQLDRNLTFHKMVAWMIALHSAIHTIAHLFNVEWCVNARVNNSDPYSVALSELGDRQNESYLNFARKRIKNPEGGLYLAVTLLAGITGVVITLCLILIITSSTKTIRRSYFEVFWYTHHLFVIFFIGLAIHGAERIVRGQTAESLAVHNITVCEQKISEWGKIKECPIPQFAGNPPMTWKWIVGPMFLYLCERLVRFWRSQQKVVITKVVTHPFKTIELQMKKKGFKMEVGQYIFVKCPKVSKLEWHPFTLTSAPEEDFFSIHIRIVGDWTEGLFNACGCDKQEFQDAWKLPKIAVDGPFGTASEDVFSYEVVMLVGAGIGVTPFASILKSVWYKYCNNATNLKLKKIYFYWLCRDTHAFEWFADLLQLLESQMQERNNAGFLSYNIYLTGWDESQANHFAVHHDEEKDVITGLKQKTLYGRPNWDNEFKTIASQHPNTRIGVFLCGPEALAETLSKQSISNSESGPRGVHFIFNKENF
Sequence of NADPH oxidase 5 (Homo sapiens) (Q96PH1 whole entry, looked up): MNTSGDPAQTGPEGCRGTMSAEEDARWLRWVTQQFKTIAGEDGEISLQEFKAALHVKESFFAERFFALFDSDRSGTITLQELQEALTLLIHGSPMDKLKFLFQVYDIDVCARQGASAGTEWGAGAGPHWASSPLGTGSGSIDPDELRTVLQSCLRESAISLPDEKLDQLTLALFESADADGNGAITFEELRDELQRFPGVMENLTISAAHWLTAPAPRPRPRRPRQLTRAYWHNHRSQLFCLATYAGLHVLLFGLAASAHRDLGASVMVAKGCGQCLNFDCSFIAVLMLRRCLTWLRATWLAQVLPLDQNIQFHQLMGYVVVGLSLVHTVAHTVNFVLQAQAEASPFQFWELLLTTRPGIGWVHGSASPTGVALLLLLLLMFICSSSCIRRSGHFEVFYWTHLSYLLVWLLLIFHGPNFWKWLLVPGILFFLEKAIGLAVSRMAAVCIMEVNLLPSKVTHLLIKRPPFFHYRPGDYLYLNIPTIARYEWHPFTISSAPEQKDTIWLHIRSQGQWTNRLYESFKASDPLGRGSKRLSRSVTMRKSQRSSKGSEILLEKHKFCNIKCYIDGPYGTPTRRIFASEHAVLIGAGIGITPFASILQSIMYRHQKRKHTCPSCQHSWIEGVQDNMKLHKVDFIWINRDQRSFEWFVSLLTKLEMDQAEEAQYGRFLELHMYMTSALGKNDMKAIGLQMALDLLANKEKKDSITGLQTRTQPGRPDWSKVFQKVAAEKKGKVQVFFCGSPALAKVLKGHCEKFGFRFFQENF
Sequence of NADPH oxidase 4 (Homo sapiens) (Q9NPH5 whole entry, looked up): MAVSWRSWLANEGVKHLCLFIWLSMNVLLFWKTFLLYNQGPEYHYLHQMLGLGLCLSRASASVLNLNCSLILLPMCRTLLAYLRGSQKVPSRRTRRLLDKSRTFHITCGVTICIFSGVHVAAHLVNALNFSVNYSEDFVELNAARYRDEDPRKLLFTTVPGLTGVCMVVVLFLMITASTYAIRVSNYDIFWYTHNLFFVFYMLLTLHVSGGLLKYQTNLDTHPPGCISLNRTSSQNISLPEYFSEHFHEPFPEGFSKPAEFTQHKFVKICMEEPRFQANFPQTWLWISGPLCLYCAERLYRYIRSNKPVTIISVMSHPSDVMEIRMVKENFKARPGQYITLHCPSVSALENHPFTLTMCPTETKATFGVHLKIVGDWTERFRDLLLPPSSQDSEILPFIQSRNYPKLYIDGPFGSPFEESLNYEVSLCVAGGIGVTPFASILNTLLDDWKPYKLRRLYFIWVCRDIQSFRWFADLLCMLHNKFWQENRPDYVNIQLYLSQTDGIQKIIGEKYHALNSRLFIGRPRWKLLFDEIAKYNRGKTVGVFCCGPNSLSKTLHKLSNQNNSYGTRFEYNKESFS

| SMILES | z-score [1] | composite z-score [2] | z-score [3] | z-score [4] | z-score [5] | z-score [6] | z-score [7] | z-score [8] | z-score [9] | z-score [10] | z-score [11] | z-score [12] | z-score [13] | z-score [14] | z-score [15] | z-score [16] | z-score [17] | z-score [18] | z-score [19] | z-score [20] |
| --- | --- | --- | --- | --- | --- | --- | --- | --- | --- | --- | --- | --- | --- | --- | --- | --- | --- | --- | --- | --- |
| C=C[C@H](OC)[C@@H](O)c1ccc(O)c(F)c1 | -0.809 (inactive) and 0.573 (inactive) | -0.266 and -0.148 | -0.0463 (inactive) and 0.351 (inactive) | 0.125 (inactive) and 0.702 (inactive) | -0.389 (inactive) and -0.0295 (inactive) | -0.138 (inactive) and 0.403 (inactive) | -0.141 and 0.723 | -1.01 (inactive) and -0.872 (inactive) | -0.137 (inactive) and -0.407 (inactive) | 0.0933 and -0.503 | -0.52 and -0.4 | -0.345 and -0.128 | -0.0991 and 0.594 | -1.17 and 1.06 | 0.544 and 0.196 | -0.914 and 0.658 | -0.186 (inactive) and -0.636 (inactive) | 0.675 and 0.679 | -0.0752 and -0.474 | -0.535 (inactive) and -0.0165 (inactive) |
| C=C[C@H](C)[C@@H](O)c1ccc(OCCO)cc1 | -0.454 (inactive) and -0.0821 (inactive) | -0.235 and -0.146 | 0.92 (inactive) and 1.14 (inactive) | 0.613 (inactive) and 0.0956 (inactive) | -0.642 (inactive) and -0.202 (inactive) | 0.232 (inactive) and 0.252 (inactive) | -0.248 and -0.5 | 0.149 (inactive) and -0.758 (inactive) | 0.101 (inactive) and -0.0609 (inactive) | 0.297 and 0.492 | 0.235 and -0.066 | 0.101 and -0.192 | -0.211 and 0.619 | 0.529 and -0.301 | -0.528 and 0.864 | -0.368 and 0.814 | 0.428 (inactive) and 0.45 (inactive) | -0.961 and 0.99 | 0.976 and -0.205 | 0.0233 (inactive) and -0.361 (inactive) |
| CC(=O)OC[C@H]1O[C@H](C#CC(C)(C)C)C=C[C@@H]1OC(C)=O | 0.192 (inactive) | -0.0969 | -0.184 (inactive) | 0.0987 (inactive) | -0.537 (inactive) | -0.0954 (inactive) | -0.675 | 1.5 (inactive) | 0.847 (inactive) | 0.943 | -0.327 | -0.274 | -0.24 | -3.02 | -1.73 | -0.888 | 0.386 (inactive) | -0.776 | 0.085 | -0.595 (inactive) |
| C=CCN(C(=O)C1N(CCOCCO)C(=O)C2C(C(=O)O)C3C=CC21O3)c1ccc(OC)cc1 (stereo not given) | 0.168 (inactive) and 0.839 (inactive) | -0.262 and -0.243 | -0.586 (inactive) and -1.15 (inactive) | 0.0933 (inactive) and -0.0778 (inactive) | -1.1 (inactive) and -0.285 (inactive) | -0.0612 (inactive) and -0.161 (inactive) | 1.4 and -0.338 | 0.073 (inactive) and 0.856 (inactive) | -0.509 (inactive) and -0.782 (inactive) | 0.624 and -0.275 | -0.0891 and 0.163 | -0.24 and 0.366 | 0.136 and 0.857 | 0.963 and -0.688 | -0.25 and 0.0863 | 0.191 and -1.15 | 0.124 (inactive) and 1.32 (inactive) | -0.0484 and 0.126 | 1.01 and 0.642 | -0.237 (inactive) and 0.168 (inactive) |
| C=CCN(CCCCC)C(=O)C(c1cccs1)N(C(=O)/C=C\C(=O)O)c1c(Cl)cccc1CO (stereo not given) | -0.316 (inactive) and -0.346 (inactive) | 0.0005 and -1.11 | -0.501 (inactive) and 0.334 (inactive) | 0.092 (inactive) and 0.571 (inactive) | -0.0324 (inactive) and -0.0069 (inactive) | 0.257 (inactive) and 0.404 (inactive) | -0.122 and -0.137 | 0.306 (inactive) and 0.277 (inactive) | -0.584 (inactive) and -0.408 (inactive) | 0.212 and 0.29 | 0.307 and -0.656 | 0.131 and -0.101 | -1.11 and -0.202 | 1.34 and 2.08 | 0.114 and -0.235 | -0.0476 and -0.222 | -0.706 (inactive) and 0.13 (inactive) | 0.1 and 0.992 | 0.0829 and -0.125 | -0.559 (inactive) and 0.0449 (inactive) |
| CCOC(=O)C[C@H]1[C@H](OC(=O)c2ccccc2-c2ccccc2)[C@@H](NC(=O)Cc2ccc(OC)cc2)c2cc(OCCCO)ccc2N1C(=O)Cc1ccc(OC)cc1 | 2.52 (inactive) and -0.448 (inactive) | 0.349 and -0.0601 | 2.32 (inactive) and 2.14 (inactive) | -0.672 (inactive) and 0.269 (inactive) | 0.308 (inactive) and -0.142 (inactive) | -1.18 (inactive) and 0.255 (inactive) | 0.551 and -0.0127 | 1.61 (inactive) and 0.265 (inactive) | -0.904 (inactive) and 0.828 (inactive) | 1.79 and 0.274 | 0.615 and 0.158 | 1.92 and 0.0868 | -0.0677 and -0.11 | 0.902 and -0.0317 | 0.869 and -0.427 | 3.07 and 0.376 | 0.491 (inactive) and 0.191 (inactive) | 0.846 and -0.309 | 1.46 and 0.00765 | 0.615 (inactive) and 0.786 (inactive) |
